# Screening results (PubChem BioAssay)
# TDP1 block – inhibitors of human tyrosyl-DNA phosphodiesterase TDP1. recombinant TDP1, AlphaScreen DNA substrate cleavage. Potency, µM (titrated, usually from 130 µM), hits mostly inhibitors. 350,000 compounds, 0.28% hits. AID 485290; note: nearly all actives have a fitted effect of over 40% in size
# Target sequence (Q9NUW8 whole entry, looked up): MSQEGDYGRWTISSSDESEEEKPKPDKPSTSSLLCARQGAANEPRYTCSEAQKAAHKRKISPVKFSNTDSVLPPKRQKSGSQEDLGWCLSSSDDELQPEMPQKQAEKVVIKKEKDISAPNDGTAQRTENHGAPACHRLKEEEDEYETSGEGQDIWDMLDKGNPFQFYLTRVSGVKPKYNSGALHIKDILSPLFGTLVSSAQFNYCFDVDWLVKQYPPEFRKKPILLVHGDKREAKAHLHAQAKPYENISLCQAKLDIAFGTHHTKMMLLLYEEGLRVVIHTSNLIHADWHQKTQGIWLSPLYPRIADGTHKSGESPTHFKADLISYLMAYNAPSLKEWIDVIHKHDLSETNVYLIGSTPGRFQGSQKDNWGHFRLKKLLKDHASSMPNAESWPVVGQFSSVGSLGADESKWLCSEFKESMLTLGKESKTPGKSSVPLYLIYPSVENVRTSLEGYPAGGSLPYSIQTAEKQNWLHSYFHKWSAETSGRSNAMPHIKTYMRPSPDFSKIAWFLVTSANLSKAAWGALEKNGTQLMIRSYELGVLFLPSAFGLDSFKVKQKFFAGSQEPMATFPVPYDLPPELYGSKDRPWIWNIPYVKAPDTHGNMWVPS
#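 AlphaScreen read-out: signal falls as enzyme removes the 3' tyrosine-FITC from a 5'-biotinylated DNA oligo (15 nM, 5 min, RT). Enzyme was E. coli-made recombinant Tdp1 at 1 nM, exposed to compound for 15 min beforehand; beads 10 ug/ml, 10 min.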
# TDP1 cell noCPT – qHTS for Inhibitors of human tyrosyl-DNA phosphodiesterase 1 (TDP1): qHTS in cells in absence of CPT. DT40 Tdp1-/- hTDP1 cells, no CPT, ATP luminescence, 48 h. Potency, µM (doses to about 46.2 µM), actives largely listed as inhibitors. 420,000 compounds, 15% hits. AID 686978, 2013; note: nearly all actives have a fitted effect of over 55% in size
#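 Chicken DT40 Tdp1-/- cells complemented with human TDP1, screened without camptothecin (DMSO vehicle only), 400 cells/well. Compounds pin-transferred, cells incubated at 37 °C for at least 48 hr. Growth read as ATP-dependent luminescence (CellTiter-Glo, 30 min at RT).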
# HepG2 tox – kills HepG2 cells in TGF-b inhibitor counter-screen. HepG2 CAGA-GFP viability, ATP luminescence, 18 h. Potency, µM (highest dose often 46.1 µM), usual class: cytotoxic. 410,000 compounds, 0.76% hits
#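 CellTiter-Glo luminescence gave cytotoxicity after 18 hours at 37 degrees C. The cells were HepG2 CAGA-GFP in 1% FBS DMEM, stimulated with 500 pg/mL TGF-beta after compound addition. %Activity was normalised to no-cell wells (complete cell-killing) and DMSO (no toxicity), and curves were fitted and classified.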
# TGFb SMAD3 inh – TGF-b pathway inhibition; HepG2 CAGA-GFP TGF-b/SMAD3 reporter, GFP fluorescence, 18 h; TGF-beta stimulated, 500 pg/mL final; Potency, µM (highest dose often 46.1 µM), hits mostly inhibitors; 410,000 compounds, 1.2% hits; note: nearly all actives have a fitted effect of over 65% in size
#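 HEPG2 CAGA-GFP reporter cells (1000/well, DMEM with 1% FBS) received compounds, then recombinant TGF-beta at 500 pg/mL final for 18 hours at 37 degrees C. Per-cell GFP summed per well was normalised to unstimulated and stimulated DMSO controls before curve fitting.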
# IL-1B inflam inh – inflammasome signaling inhibition, IL-1 beta readout. THP-1 LPS/ATP IL-1B secretion, AlphaLISA, 16 h; active compounds read low. activity change, % at 57.5 µM. 360,000 compounds, 4.7% hits; in the data active = activity change below about -50%; inconclusive = mostly about -30% to -49%
#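 THP-1 cells pretreated 1 hr with compounds (up to 57.5 uM final), then stimulated with LPS (250 ng/mL final) plus ATP (1.25 mM final); secreted IL-1B measured by AlphaLISA after 16 hr, decreased signal indicating inhibition.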
# DT40 TDP1 CPT – DT40-hTDP1 cell growth loss with CPT | Potency, µM (top dose mostly 46.2 µM), hits mostly inhibitors | 420,000 compounds, 12% hits | AID 686979 | chicken DT40 Tdp1-/-;hTDP1 cells + 20 nM CPT, ATP luminescence, 48 h; note: nearly all actives have a fitted effect of over 55% in size
#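 Cell growth measured by CellTiter-Glo luminescence after a minimum 48 h, 37 C compound exposure with 20 nM CPT in Tdp1-knockout DT40 cells stably expressing hTDP1, seeded 400/well; qHTS titration format.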
# A number is an active result; n = inactive; u = inconclusive; x = no result shown; [ ] = remark or other dose. This is a sample that favours compounds with a hit; in the whole collection about 18% have one here. Unless noted, calls come from the whole dose curve; as a rule, active = well fitted curve in the direction sought with a large enough effect; inconclusive = small, poorly fitted or top-dose-only effect, or another doubt; inactive = no such curve, though single readings can be large; an effect the other way counts as inactive or inconclusive.
SMILES,TDP1 block,TDP1 cell noCPT,HepG2 tox,TGFb SMAD3 inh,IL-1B inflam inh,DT40 TDP1 CPT
CCc1ccc(-c2nc(CCl)cs2)cc1,n,u,n,n,n,12µM
COCCNc1ccc([N+](=O)[O-])cc1C(=O)Nc1cccc(C)n1,n,u,n,n,n,13µM
Cc1ccc(S(=O)(=O)/N=C2\C=C(NS(=O)(=O)c3ccccc3)C(=O)c3ccccc32)c(C)c1,x,u,n,n,n,15µM
O=c1oc2ccccc2c(NC2CCCCC2)c1NS(=O)(=O)c1ccc(F)cc1,n,u,n,n,n,u
COc1ccc(C(=O)NCC(=O)Nc2cccc(S(=O)(=O)NCc3ccco3)c2)cc1OC,n,n,n,n,n,n
CC(=O)OC1CC(c2cc(C(C)(C)C)c(O)c(C(C)(C)C)c2)=NO1 (centres undefined),n,n,n,n,n,n
Cc1ccc(S(=O)(=O)Nc2c(C)nn(C)c2C)cc1C,x,13µM,n,n,n,20.6µM
Cc1ccc(C(=O)N(CN2CCCC2=O)c2ccc(F)cc2)cc1C,n,26µM,n,n,n,u
CCOC(=O)N1CCN(CC(O)COc2ccccc2C(C)(C)C)CC1 (centres undefined),n,18µM,n,n,n,u
CC1=C(C(=O)Nc2cccnc2)C(c2cccc(F)c2)n2nc(SCc3ccccc3F)nc2N1 (centres undefined),n,n,n,u,x,n
CN(C)c1c(Br)cc(C=O)cc1Br,x,n,n,n,x,n
Nc1ccccc1Nc1nc2ccccc2[nH]1,x,25.9µM,n,u,n,u
CCCCCOC(=O)CSc1ncnc2c1sc1nc(N3CCOCC3)c3c(c12)CCCC3,n,n,n,n,x,n
O=C(COC(=O)c1ccccc1SCC(=O)N1CCCC1)Nc1ccc(OC(F)F)cc1,n,u,n,n,n,n
CCN(C(=O)c1cnc(NC(C)C)cc1C(F)(F)F)c1ccc(Cl)cc1Cl,n,16µM,n,n,n,8.2µM
CCNC(=O)C1(C)CCCN(C(=O)C2(c3ccc(Cl)cc3)CCCC2)C1 (centres undefined),x,u,n,n,n,u
COc1cc(C(=O)N2CCCc3ccccc32)cc(OC)c1OC,n,21µM,n,n,n,18µM
COc1ccc(Nc2cc(C(=O)NCc3ccccc3)c3ccccc3n2)cc1,n,n,n,u,x,u
CCOC(=O)c1[nH]c(C)c(C(=O)N2CCc3c([nH]c4ccccc34)C2c2ccccn2)c1C (centres undefined),n,u,n,u,-52,16µM
CCn1cc(S(=O)(=O)CC(=O)Nc2cccc(C)c2)c2ccccc21,x,n,n,n,n,n
COc1cccc(CN2C(=O)CN(C3CCCCC3)C(=O)C2c2ccc(F)cc2)c1 (centres undefined),n,u,n,n,n,u
Fc1cc(F)c(F)c(SCn2cc(Br)cn2)c1F,n,n,n,n,n,n
CCOC(=O)C1C(=O)C=C(/C=C/c2ccccc2)CC1c1ccc(Cl)cc1 (centres undefined),n,u,n,n,n,29µM
COc1cccc(CNC(=O)c2cnc3sc(N4CCCC4)nn3c2=O)c1OC,n,n,n,n,x,n
CC(=O)N1N=C(c2cccc(O)c2)CC1c1cccs1 (centres undefined),x,u,n,n,n,14.6µM
SMILES,TDP1 block,TDP1 cell noCPT,HepG2 tox,TGFb SMAD3 inh,IL-1B inflam inh,DT40 TDP1 CPT
CC(C)C[C@H]1CN([C@@H](Cc2ccc(O)cc2)CN2CCC[C@@H]2CN2C(=O)C(=O)NC[C@@H]2Cc2ccccc2)C(=O)C(=O)N1CC1CCCCCC1,x,u,n,u,u,u
O=C1C=C(NCc2ccc(Cl)cc2)CC(c2ccco2)C1 (centres undefined),n,u,n,n,n,23µM
CCOc1ccccc1NC(=O)CCNC(=O)C1CCN(S(=O)(=O)c2ccccc2)CC1,x,n,n,n,n,n
COCCn1ccc2c(OCC(=O)Nc3cc(OC)ccc3OC)cccc2c1=O,n,15µM,n,n,n,u
COC(=O)c1cc(NC(=S)NCc2ccc(Cl)cc2)cc(C(=O)OC)c1,n,u,n,u,n,16µM
Cc1ccc(C)c(Nc2nc3ccccc3[nH]2)c1,x,n,n,n,-94.3,n
O=C(COC(=O)COc1ccccc1F)NCCc1ccc(F)cc1,n,n,n,n,n,n
COc1ccc(C2(c3ccc(OC)cc3)NC(=O)N(CC(=O)Nc3ccc(C(=O)N(C)C)cc3)C2=O)cc1,n,n,n,n,n,n
CCc1ccc(-c2cc(C(=O)Nc3c(C)n(C)n(-c4ccccc4)c3=O)c3ccccc3n2)s1,n,16.4µM,n,n,n,u
COc1ccc(N2CCN(C(=O)c3c(C)oc4ncnc(N5CCCCC5)c34)CC2)cc1,n,15µM,n,u,x,u
O=c1[nH][nH]c2c1[C@H](c1ccc(F)cc1)O[C@H](CCC(F)(F)F)C2,x,n,x,x,n,n
Cc1cc(NC(=O)C2CCCCC2C(=O)O)ccc1NC(=O)c1ccccc1 (centres undefined),n,n,n,n,n,n
O=C(c1ccccc1NS(=O)(=O)c1ccc([N+](=O)[O-])cc1[N+](=O)[O-])N1O[C@@H]2C=C[C@H]1C2,x,9.2µM,n,u,-72,9.2µM
CC(=O)Nc1ccc(CN(C)c2c(C)nc3ccc(C(=O)Nc4ccc(Cl)c(Cl)c4)cn23)cc1,x,u,n,n,-53,u
COc1cccc(C2CC(=O)Nc3cc4c(cc32)CCC4)c1 (centres undefined),n,2.6µM,n,n,n,4.1µM
COc1cc2nc(N3CCCCC3)nc(NC3CCN(C)CC3)c2cc1OC,x,7.9µM,x,x,x,7.9µM
Cc1oc(-c2ccccc2NC(=O)C2CCCO2)nc1CNC(=O)c1[nH]c2c(C)ccc(C)c2c1C (centres undefined),x,u,x,x,x,n[9.04 µM]
COc1cc(/C=N/Nc2ccccn2)cc(OC)c1O,n,u,n,n,-99.8,u
CCC1CCCCN1CCCNC(=O)c1ccc2c(c1)N(Cc1cccc(C)c1)C(=O)c1ccccc1S2(=O)=O (centres undefined),n,u,n,u,x,16.4µM
Cc1cc(C)c(C#N)c(Nc2ccc3c(c2)OCCO3)n1,n,u,n,n,n,n
COc1ccc(NC(=O)c2ccc(C)cc2Cl)c([N+](=O)[O-])c1,n,n,n,n,n,n
Cc1ccc2[nH]c(=O)c(CN(CC3CCCO3)S(=O)(=O)c3c(C)ccc4nsnc34)cc2c1 (centres undefined),n,u,n,n,n,u
